High-throughput results deposited in PubChem BioAssay by National Center for Advancing Translational Sciences (NCATS).
The list is not random: actives were taken first. Their share in the collection is about 1.2%.
PI4K2A inh – qHTS for small molecular inhibitors of PI4K2A; Phosphatidylinositol 4-kinase type 2-alpha (Homo sapiens), Q9BTU6; activity change, negative = inhibition, % at 76.9 µM; purified PI4K2A, ADP-Glo luminescence, 1 h; hits give low values; 0.13% of 420,000 active; AID 1346378, 2018; in the data active means activity change below about -50%; inconclusive means mostly about -30% to -49%;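 further: -100% = wells without enzyme as full effect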
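PI4K2A activity was measured by ADP-Glo luminescence: enzyme (4 ug/mL stock) and phosphatidylinositol (1.2 mM stock) in Tris pH 7.5/MgCl2/EGTA/Triton X-100 buffer were reacted with ATP (300 microM stock) for one hour at ambient temperature.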
RGS12 GoLoco inh – qHTS Assay for Inhibitors of RGS12 GoLoco Motif Activity (Red Fluorophore). Guanine nucleotide-binding protein G(i) subunit alpha-1 (Homo sapiens), P63096. Gai1:RGS12 GoLoco peptide FP, rhodamine, 10 min. Potency, µM (top dose mostly 61.6 µM), without a hit: at the highest dose activity, negative = inhibition, most hits filed as inhibitors. 0.44% of 230,000 active. AID 880, 2007; active means well fitted inhibition curve with a large enough effect, not every such curve was filed as active; inactive means no such curve, though single readings can be large or run the other way; further: potency means the concentration at half of the fitted maximal effect; nearly all actives have a fitted effect of over 30% in size
KAT2A inh – qHTS Assay for Inhibitors of GCN5L2. AID 504327, 2011. GCN5L2 HAT assay, ThioGlo1 CoA-SH fluorescence. 0.21% of 390,000 active. Histone acetyltransferase KAT2A (Homo sapiens), Q92830. Potency, µM (titrated, usually from 58.9 µM), for the others: at the highest dose activity change, negative = inhibition, usual class: inhibitors; further: potency means the concentration at half of the fitted maximal effect
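GCN5L2 (20 nM) in 50mM HEPES pH 7.5, 0.1mM EDTA, 0.01% Tween-20 preincubated 15 min with compounds at room temperature. Reaction started with H3(1-25) 75uM, acetyl-CoA 70uM, ThioGlo1 50uM; CoA-thiol fluorescence (Ex340/Em540) read at 0 and 20 min.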
PI5P4K alpha inh – qHTS for Inhibitors of phosphatidylinositol 5-phosphate 4-kinase (PI5P4K) | 1.2% of 330,000 active | max response, % | AID 652105, 2013 | PI5P4Kalpha enzyme, ADP-Glo luminescence, 60 min; hits give low values | Phosphatidylinositol 5-phosphate 4-kinase type-2 alpha (Homo sapiens), P48426; active means max response of -50% or lower; inconclusive means between -30% and -50%; inactive means -30% or higher; further: value at the top dose of about 77 µM
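Compounds were pin-transferred onto PI5P4Kalpha and substrate in HEPES pH 7.4 buffer with EGTA, CHAPS and 5% DMSO. ATP (5 microM final) started the reaction, which ran 60 minutes at room temperature before ADP-Glo detection.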
Pin1 inh – qHTS Assay to Find Inhibitors of Pin1. Pin1 FP peptide displacement, HiFluor488, 10 min. Potency, µM (doses to about 115 µM), for the others: top-dose activity, negative = inhibition, hits mostly inhibitors. 0.009% of 390,000 active; active means well fitted inhibition curve with a large enough effect in the polarisation, with a control signal flat, not every such curve was filed as active; inconclusive means small, poorly fitted or top-dose-only effect, or effect the other way, or a change in a side signal; inactive means no such curve, though single readings can be large or run the other way; the % refers to the polarisation; further: potency means the concentration at half of the fitted maximal effect
Target sequence (Q13526 whole entry, looked up): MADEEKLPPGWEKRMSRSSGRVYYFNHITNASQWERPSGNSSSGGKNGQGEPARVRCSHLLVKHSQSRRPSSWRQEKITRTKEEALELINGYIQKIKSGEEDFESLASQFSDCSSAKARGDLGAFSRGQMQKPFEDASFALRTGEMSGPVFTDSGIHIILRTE
Tb PGK inh – qHTS Assay to Find Inhibitors of Phosphoglycerate Kinase | Potency, µM (highest dose often 57.5 µM), for inactives: top-dose activity change, negative = inhibition, hits mostly inhibitors | PGK/GAPDH coupled, Kinase-Glo luminescence, 60 min | AID 602233, 2012 | 0.043% of 380,000 active; further: potency means the concentration at half of the fitted maximal effect; nearly all actives have a fitted effect of over 60% in size
Target sequence (P07378 whole entry, looked up): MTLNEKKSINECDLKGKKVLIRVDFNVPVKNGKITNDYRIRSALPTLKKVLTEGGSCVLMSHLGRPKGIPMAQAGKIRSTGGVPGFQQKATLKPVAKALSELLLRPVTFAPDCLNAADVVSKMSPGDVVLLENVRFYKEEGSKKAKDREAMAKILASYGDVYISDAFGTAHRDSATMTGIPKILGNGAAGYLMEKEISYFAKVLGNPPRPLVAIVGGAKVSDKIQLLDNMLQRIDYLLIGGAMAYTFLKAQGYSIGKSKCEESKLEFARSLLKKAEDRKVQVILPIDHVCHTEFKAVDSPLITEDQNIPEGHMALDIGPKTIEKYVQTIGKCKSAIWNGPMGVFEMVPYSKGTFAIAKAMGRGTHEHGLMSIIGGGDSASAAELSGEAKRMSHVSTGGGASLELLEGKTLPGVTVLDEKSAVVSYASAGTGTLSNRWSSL
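Recombinant glycosomal PGK reaction used 1,3-bisphosphoglycerate generated in-well by GAPDH (100nM final) in 100mM TEA pH 7.6, 5mM MgCl2, 0.01% Tween-20. After 60 minutes at room temperature, ATP was read by Kinase-Glo Plus luminescence end-point.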
* = called active by the depositor; i = inactive; ? = inconclusive; . = not tested or not shown; ! = not active in a repeat; [ ] = another dose, or the depositor's remark. Unless noted, the call rests on the fitted dose curve; in most records, active means well fitted curve in the direction sought with a large enough effect; inconclusive means small, poorly fitted or top-dose-only effect, or another doubt; inactive means no such curve, though single readings can be large; an effect the other way counts as inactive or inconclusive. Unless noted, on the % scale 0 is the no-effect control and ±100 the full control effect.

SMILES	PI4K2A inh	RGS12 GoLoco inh	KAT2A inh	PI5P4K alpha inh	Pin1 inh	Tb PGK inh
Cc1cc([N+](=O)[O-])nn1CC(=O)NCCCN1CCOCC1	-3.3	.	-5.7%	-1.3	-2.0%	-5.2%
CCCCCC/C(C)=C1/SC(=S)NC1=O	0.7	14.4%	-8.4%	-71.2*	25.9%	-16.3%
O=C(/C=C\c1ccco1)NC(=S)Nc1ccccc1O	-3.6	7.7%	-11.2%	-53.0*	-0.7%	-4.5%
Nc1ccc(S(=O)(=O)c2cc(O)c3ccccc3c2O)cc1	-12.9	.	.	-77.9*	-17.3%	-8.0%
CCOc1cc(/C=N\NC(=O)C2C(=O)NCC2c2ccccc2)ccc1OC (stereo unspecified)	6.9	-3.5%	1.3%	-5.3	-2.5%	i
CN(CCC#N)C(=O)COC(=O)c1c2c(nc3ccccc13)/C(=C\c1ccco1)CC2	-51.7*	.	.	?	?	-28.8%
Oc1ccc(/C=N/NC(=S)N/N=C/c2ccc(O)cc2)cc1	-3.2	-6.2%	-18.4%	-51.0*	-7.5%	-16.8%
COC(=O)CCCC1=CC2=CC(=O)C(C)(OC(=O)c3cccs3)C(=O)C2=CO1 (stereo unspecified)	.	29.4%	.	.	.	.
CCOc1ccc(/C=C2\SC(=S)N(C)C2=O)cc1OC	-12.2	1.4%	-0.5%	-0.2	?	i
Cc1ccccc1N1CCN(c2ccc(NC(=O)C3CCCCC3C(=O)O)cc2)CC1 (stereo unspecified)	0.5	0.4%	2.2%	-9.1	3.5%	6.4%
COc1ccc(OC)c(-n2nnc(-c3nc(-c4ccc5c(c4)OCO5)no3)c2C)c1	1.8	.	-25.1%	.	-2.8%	.
CN(Cc1cccs1)c1ncnc2ccc(-c3ccc4c(c3)OCO4)cc12	-8.7	.	.	.	7.3%	.
O=C(c1ccc(Cl)cc1Cl)N1CCN(c2ccc(N3CCOCC3)nn2)CC1	3.2	.	-17.1%	-8.5	-9.6%	0.6%
c1coc(-c2nc3ccccc3nc2-c2ccco2)c1	-11.6	-13.4%	-19.9%	.	?	-1.6%[11.5 µM]
N#C/C(=C/c1cc(Cl)c(O)c(Cl)c1)C(=O)N1CCCCC1	-21.2	.	-14.5%	-93.9*	-2.4%	-9.1%
COc1cccc(/C=C/C(=O)OCC(=O)NCCC2=CCCCC2)c1	-2.0	60.7%	-12.5%	-64.7*	?	5.0%
CC1=C(C(=O)OCc2ccccc2)C(c2cccs2)NC(=O)N1CCCC(=O)O (stereo unspecified)	0.3	-8.1%	1.4%	-66.4*	-1.5%	-0.6%
Cc1cc(C)c2c(=O)n(CC(=O)NCCCN3CCN(c4ccccc4F)CC3)sc2n1	-1.7	20µM*	?	-77.1*	-1.0%	-6.7%
O=C(NCc1ccccc1)c1nc[nH]c1C(=O)N1CCN(c2ccccc2)CC1	-0.9	.	3.5%	-1.2	2.9%	11.1%
CN(C)Cc1c(O)ccc2c(=O)c(-c3ccc(Cl)cc3)coc12	-0.2	.	3.6%	-2.0	-2.1%	-9.0%
CC[C@@]12CCCN3CCc4c(n(c5ccccc45)[C@](O)(C(=O)OC)C1)[C@H]32	.	5.9%	12.6µM*!	.	.	.
Cc1snc(SCC(=O)c2ccc([N+](=O)[O-])cc2)c1C#N	-2.9	14.1µM*	6.31µM*	-57.3*	-6.6%	0.3%
C=C(C)C(=O)Nc1cccc(C2=NOC3(C2)C[C@H](C(N)=O)N(C(=O)CC)C3)c1 (stereo partly specified)	-14.1	3.5%	1.6%	-16.6	-15.3%	5.62µM*
COc1ccc(OC)c(CCNC(=O)c2ccc3c(c2)N(Cc2ccc(C)cc2)CCS3)c1	2.2	.	-3.4%	.	-9.1%	i
NC(N)=Nc1nc2ccc([N+](=O)[O-])cc2[nH]1	1.6	0.355µM*!	-2.5%	0.8	-2.1%	-13.0%
SMILES	PI4K2A inh	RGS12 GoLoco inh	KAT2A inh	PI5P4K alpha inh	Pin1 inh	Tb PGK inh
O=C1N=c2ccccc2=C1c1sc(Nc2ccc(O)cc2)nc1O	-64.7*	42.5%	?	-65.3*	?	-8.8%
Cc1cccc(C)c1NC(=O)[C@@H]1CC(=O)O[C@@H]1c1ccccc1	-4.8	.	.	.	.	.
O=C(CSc1nnc(-c2ccccc2)n1-c1ccccc1)Nc1cccc2ccccc12	-4.4	.	.	.	.	.
COc1ccccc1-c1ccc(/C=C2/C=C(C)OC2=O)o1	-10.7	22.4%	?	-22.1	?	-9.9%
COC(=O)C1=NN(C(=O)c2ccc(Cl)cc2)C(O)(c2ccccc2)C1 (stereo unspecified)	3.3	13.7%	1.41µM*	.	1.5%	-6.8%[11.5 µM]
NC(=O)C1CCN(C(=O)C2CC(=O)N(c3ccc4c(c3)OCCO4)C2)CC1 (stereo unspecified)	0.2	.	3.6%	1.2	-0.1%	i
CC1=CN2C(=N)/C(=C/c3ccc([N+](=O)[O-])o3)C(=O)N=C2S1	-19.0	93.8%	24.4%	-66.7*	?	-16.6%
CN(C)c1cccc(CNC(=O)c2ccc3nc([C@@H]4O[C@H](CO)[C@H](O)[C@H](O)[C@H]4O)[nH]c3c2)c1	-3.0	.	.	7.8	.	.
COc1ccc2ccccc2c1/C=N\NC(=O)c1ccc(C)s1	-9.5	.	-2.5%	?	6.9%	-4.1%
